According to the supplement of paper PMC11732987, “Enantioselective OTUD7B fragment discovery through chemoproteomics screening and high-throughput optimisation” (Communications Chemistry, 2025):

How the values were obtained:
Experiment in all cases: log2 ratio of Biotin-Ahx-Ub-VS probe labelling (fragment/DMSO); higher = less target engagement (more negative = stronger competition), active = hit call of the paper (q ≤ 0.05, log2 ratio ≤ -1)
Conditions in all cases: compound concentration: 200 uM; treatment time: 3 h
[1] = molecular target: T1, USP19 (UniProt O94966)
T1 sequence (whole entry): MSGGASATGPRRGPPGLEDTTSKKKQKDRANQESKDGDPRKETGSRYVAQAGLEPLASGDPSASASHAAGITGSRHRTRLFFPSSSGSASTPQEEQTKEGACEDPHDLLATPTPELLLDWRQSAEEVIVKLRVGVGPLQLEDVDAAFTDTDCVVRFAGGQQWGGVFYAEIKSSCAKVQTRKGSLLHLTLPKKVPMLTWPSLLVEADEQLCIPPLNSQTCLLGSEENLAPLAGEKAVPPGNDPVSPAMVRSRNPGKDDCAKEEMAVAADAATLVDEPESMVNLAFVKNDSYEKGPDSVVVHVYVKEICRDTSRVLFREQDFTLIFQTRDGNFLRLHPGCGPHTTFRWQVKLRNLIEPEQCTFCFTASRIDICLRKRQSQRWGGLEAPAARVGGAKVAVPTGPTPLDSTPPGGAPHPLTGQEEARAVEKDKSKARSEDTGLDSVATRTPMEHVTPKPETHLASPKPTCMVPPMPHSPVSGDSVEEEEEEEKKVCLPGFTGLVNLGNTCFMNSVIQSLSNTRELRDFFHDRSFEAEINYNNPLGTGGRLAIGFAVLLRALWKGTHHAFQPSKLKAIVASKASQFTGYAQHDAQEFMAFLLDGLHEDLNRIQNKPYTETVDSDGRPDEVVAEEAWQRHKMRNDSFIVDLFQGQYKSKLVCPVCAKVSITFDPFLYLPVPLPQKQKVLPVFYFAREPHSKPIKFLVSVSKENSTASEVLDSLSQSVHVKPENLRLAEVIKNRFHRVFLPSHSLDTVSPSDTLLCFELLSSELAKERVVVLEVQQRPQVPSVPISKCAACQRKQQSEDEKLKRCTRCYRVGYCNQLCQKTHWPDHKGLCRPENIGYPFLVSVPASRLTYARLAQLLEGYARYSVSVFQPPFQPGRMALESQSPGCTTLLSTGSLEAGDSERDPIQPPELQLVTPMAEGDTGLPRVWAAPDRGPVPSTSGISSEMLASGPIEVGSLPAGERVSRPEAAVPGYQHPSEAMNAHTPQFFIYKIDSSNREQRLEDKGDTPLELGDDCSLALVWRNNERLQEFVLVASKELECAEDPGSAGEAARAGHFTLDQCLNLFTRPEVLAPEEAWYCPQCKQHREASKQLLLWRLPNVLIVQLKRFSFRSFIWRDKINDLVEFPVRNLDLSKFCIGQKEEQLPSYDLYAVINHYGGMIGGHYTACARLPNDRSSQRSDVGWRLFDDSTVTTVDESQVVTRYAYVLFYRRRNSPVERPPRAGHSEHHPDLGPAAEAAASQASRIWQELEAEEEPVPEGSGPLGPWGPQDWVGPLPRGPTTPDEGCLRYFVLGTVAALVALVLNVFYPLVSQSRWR
In short: (§1)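 Average log2 ratios of fragment over vehicle were obtained by unpaired t-test from global-median-normalised Spectronaut label-free quantities. Proteins with ≥2 unique peptides were included. HEK293T lysate (495 µg per sample) was treated in triplicate with fragment at 200 µM or vehicle for 3 h, then with Biotin-Ahx-Ub-VS at 0.5 µM final for 1 h, and labelled DUBs were NeutrAvidin-enriched and run by diaPASEF LC-MS/MS.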

[2] = molecular target: T2, USP22 (UniProt Q9UPT9)
T2 sequence (whole entry): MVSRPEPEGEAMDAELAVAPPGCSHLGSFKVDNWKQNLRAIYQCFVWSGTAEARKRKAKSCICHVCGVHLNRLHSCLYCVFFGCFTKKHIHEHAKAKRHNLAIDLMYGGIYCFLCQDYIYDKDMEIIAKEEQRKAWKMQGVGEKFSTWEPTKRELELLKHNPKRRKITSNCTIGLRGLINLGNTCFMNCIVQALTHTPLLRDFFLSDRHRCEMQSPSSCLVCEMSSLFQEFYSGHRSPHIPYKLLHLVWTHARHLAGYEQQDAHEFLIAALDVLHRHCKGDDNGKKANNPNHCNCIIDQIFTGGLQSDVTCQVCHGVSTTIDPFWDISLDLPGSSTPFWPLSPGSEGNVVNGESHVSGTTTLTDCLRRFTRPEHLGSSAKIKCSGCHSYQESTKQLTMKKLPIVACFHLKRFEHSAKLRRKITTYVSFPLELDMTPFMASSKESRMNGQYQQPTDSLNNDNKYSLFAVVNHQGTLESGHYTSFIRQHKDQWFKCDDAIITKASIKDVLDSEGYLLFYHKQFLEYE
In short: as §1

[3] = molecular target: USP24 (UniProt Q9UPU5)
In short: as §1

[4] = molecular target: T3, USP25 (UniProt Q9UHP3)
T3 sequence (whole entry): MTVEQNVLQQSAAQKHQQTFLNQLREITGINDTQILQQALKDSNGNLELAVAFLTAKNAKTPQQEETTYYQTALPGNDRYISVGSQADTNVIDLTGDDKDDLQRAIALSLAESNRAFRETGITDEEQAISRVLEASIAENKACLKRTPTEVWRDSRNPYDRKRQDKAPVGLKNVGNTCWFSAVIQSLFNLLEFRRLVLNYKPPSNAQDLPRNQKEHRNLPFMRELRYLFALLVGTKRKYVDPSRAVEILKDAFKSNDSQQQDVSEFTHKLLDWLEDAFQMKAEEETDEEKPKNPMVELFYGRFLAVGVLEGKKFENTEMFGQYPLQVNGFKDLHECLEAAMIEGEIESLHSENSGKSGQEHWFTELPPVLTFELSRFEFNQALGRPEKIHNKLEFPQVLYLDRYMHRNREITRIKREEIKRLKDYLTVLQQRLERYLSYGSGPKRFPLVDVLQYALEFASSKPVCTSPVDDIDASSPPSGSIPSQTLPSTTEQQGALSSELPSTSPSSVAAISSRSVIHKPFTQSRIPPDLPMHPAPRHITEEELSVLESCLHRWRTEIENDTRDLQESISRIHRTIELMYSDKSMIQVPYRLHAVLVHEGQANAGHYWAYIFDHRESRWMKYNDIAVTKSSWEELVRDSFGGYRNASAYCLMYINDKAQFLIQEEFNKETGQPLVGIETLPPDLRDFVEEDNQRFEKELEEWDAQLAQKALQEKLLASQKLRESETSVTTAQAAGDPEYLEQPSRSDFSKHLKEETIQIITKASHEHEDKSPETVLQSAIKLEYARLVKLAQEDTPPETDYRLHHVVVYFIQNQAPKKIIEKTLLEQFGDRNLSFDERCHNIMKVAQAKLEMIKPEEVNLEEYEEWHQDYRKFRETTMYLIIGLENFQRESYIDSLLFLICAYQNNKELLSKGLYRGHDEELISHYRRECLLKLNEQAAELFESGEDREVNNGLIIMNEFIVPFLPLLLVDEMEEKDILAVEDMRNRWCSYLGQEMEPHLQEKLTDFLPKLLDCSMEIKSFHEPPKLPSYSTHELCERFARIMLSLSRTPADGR
In short: as §1

[5] = molecular target: T4, USP28 (UniProt Q96RU2)
T4 sequence (whole entry): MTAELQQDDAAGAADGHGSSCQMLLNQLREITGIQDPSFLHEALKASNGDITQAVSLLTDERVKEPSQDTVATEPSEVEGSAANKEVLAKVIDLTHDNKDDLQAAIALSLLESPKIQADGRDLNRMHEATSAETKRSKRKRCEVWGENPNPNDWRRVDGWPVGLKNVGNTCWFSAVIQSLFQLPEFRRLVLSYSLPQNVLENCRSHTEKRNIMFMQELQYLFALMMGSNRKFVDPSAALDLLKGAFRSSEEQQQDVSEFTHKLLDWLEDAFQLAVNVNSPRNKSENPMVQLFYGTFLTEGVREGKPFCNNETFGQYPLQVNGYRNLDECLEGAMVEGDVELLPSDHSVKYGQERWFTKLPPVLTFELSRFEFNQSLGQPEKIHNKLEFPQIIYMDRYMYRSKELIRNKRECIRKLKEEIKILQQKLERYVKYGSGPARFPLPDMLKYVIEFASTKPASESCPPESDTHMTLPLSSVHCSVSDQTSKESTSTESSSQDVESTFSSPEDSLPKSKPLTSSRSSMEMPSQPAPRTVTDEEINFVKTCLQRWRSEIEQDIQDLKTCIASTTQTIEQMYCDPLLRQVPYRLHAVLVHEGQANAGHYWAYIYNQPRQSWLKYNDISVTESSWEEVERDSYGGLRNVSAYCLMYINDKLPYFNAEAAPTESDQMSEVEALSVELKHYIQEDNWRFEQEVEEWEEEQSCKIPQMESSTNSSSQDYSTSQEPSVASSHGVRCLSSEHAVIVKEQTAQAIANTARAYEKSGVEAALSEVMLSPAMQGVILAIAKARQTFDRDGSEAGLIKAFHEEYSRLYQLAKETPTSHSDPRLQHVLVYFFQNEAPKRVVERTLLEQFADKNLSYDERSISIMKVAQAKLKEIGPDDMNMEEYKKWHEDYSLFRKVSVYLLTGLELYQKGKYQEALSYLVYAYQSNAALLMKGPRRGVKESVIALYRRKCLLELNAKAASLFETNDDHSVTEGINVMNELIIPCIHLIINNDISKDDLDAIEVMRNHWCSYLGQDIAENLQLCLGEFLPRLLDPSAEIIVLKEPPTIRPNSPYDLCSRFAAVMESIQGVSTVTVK
In short: as §1

Measured: log2 ratio of Biotin-Ahx-Ub-VS probe labelling

Sequence of USP24 (Q9UPU5 whole entry): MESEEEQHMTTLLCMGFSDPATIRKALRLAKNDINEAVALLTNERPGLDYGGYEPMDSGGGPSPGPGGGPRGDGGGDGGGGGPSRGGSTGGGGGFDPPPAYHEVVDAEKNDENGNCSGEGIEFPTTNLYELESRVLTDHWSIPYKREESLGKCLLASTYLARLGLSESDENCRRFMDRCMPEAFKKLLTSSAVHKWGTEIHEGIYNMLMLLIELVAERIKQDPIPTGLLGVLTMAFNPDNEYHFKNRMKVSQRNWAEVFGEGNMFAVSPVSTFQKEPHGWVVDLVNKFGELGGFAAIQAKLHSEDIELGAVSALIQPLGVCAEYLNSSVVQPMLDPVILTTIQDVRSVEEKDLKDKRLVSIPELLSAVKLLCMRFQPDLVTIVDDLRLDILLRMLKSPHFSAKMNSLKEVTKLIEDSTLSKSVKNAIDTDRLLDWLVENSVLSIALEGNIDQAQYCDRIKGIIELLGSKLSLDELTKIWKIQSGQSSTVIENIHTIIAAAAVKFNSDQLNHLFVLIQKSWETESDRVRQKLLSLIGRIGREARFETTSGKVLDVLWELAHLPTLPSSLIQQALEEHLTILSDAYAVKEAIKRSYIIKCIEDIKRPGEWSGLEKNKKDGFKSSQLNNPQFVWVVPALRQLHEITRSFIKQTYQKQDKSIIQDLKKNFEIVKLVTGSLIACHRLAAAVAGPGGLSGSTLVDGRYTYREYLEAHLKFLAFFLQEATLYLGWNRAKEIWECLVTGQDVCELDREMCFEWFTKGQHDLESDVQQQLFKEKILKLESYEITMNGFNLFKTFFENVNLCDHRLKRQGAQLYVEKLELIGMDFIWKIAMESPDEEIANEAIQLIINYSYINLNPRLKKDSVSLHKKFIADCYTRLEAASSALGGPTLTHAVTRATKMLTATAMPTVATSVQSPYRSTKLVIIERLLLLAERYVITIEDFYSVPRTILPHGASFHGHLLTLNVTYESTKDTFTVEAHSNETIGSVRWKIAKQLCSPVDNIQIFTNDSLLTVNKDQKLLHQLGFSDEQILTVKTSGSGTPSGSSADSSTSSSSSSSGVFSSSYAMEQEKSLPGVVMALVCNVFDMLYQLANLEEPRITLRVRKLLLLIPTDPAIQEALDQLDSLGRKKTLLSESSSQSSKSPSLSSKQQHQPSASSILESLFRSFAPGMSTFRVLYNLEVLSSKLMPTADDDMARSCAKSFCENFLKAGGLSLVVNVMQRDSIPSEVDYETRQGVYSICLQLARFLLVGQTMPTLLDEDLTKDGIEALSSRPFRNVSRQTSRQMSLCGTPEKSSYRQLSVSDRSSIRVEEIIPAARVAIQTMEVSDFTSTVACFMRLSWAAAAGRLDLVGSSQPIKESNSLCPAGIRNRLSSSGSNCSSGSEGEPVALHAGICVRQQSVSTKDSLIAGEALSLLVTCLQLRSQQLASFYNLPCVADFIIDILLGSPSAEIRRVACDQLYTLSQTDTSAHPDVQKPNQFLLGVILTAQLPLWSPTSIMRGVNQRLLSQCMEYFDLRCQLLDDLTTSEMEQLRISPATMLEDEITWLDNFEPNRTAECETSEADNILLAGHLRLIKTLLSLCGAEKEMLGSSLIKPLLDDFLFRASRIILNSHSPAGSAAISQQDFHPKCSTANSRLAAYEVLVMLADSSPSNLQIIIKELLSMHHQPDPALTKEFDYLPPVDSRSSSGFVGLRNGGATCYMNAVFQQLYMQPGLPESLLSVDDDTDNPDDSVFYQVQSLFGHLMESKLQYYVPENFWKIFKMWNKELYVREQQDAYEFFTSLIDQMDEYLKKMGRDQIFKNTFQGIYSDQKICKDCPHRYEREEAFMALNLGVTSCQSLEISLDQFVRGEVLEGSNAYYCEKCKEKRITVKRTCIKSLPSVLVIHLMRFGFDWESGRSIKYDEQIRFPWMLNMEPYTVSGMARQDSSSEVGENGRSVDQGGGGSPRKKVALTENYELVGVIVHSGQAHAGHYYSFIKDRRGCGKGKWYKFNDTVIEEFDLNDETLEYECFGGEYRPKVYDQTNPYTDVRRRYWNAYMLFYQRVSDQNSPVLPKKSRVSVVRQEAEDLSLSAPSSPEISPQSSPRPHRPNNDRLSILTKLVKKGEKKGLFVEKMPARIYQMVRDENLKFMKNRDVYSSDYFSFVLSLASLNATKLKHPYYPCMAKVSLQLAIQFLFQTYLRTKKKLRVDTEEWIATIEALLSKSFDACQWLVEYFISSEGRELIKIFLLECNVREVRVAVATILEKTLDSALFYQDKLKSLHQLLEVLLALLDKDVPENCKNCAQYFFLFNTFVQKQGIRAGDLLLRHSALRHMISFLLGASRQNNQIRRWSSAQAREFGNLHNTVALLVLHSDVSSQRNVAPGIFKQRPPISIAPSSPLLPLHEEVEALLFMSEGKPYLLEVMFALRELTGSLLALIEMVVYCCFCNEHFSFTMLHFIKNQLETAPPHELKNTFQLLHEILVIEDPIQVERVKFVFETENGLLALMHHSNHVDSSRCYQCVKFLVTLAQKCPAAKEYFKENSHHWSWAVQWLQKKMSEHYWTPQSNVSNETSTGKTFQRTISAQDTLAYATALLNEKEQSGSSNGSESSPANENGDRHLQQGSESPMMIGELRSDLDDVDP

O=C(CCl)NC1CCC(C(F)(F)F)CC1 (stereo not given)
inactive: [1] -0.155 | [2] 0.067 | [3] -0.771 | [4] -0.322 | [5] -0.705
